# Test results: PubChem BioAssay AID2782 (National Center for Advancing Translational Sciences (NCATS), 2010)
# Inconclusive results are not listed. Unmarked numbers belong to inactive results. Activity calls are given as the source filed them. The call rests on the fitted dose curve; in most records, active means well fitted inhibition curve with a large enough effect in the polarisation, with a control signal flat (not every such curve was filed as active); inconclusive means small, poorly fitted or top-dose-only effect, or effect the other way, or a change in a side signal; inactive means no such curve, though single readings can be large or run the other way; the % refers to the polarisation.
# Test: Confirmation of Inhibitors Targeting the Menin-MLL Interaction in MLL Related Leukemias: Competition With Texas Red Labeled MLL-derived Mutant Peptide
# Conditions: fluorescence polarization, Texas Red MLL peptide displacement; series mostly up to 94.6 µM; FP change, negative = inhibition: at the top concentration
# Summary of the method: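 Hits from the primary screen were retested: compounds were incubated 1 hr at ambient with 200 nM menin, 50 nM Texas Red mutant peptide and 25 nM fluorescein wild-type peptide (Tris pH 7.5, BSA-supplemented buffer), then fluorescence polarization was read.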
# On the % scale 0 is the no-effect control and ±100 the full control effect; potency means the concentration at half of the fitted maximal effect.
Structure (SMILES),"FP change, negative = inhibition",Potency
CN[C@H]1[C@H](O)[C@@H](O[C@@H]2[C@H](O)[C@@H](O[C@H]3OC(CN)=CC[C@H]3N)[C@@H](N)C[C@H]2N)OC[C@@]1(C)O,-11.3%,–
COc1ccc(/C=C(\C#N)C(=O)NCc2ccccc2)cc1,14.8%,–
NS(=O)(=O)c1ccc(NC(=O)c2ccc(S(=O)(=O)N3CCc4ccccc43)cc2)cc1,–,20 µM (active)
COC(=O)COc1ccc(C(C2C(=O)CC(C)(C)CC2=O)C2C(=O)CC(C)(C)CC2=O)cc1,-18%,–
CCC(C)CCCCC(=O)NC(CCN)C(=O)NC(C(=O)NC(CCN)C(=O)NC1CCNC(=O)C(C(C)O)NC(=O)C(CCN)NC(=O)C(CCN)NC(=O)C(CC(C)C)NC(=O)C(Cc2ccccc2)NC(=O)C(CCN)NC1=O)C(C)O (centres undefined),–,7.08 µM (active)
COc1ccc(Cn2nnnc2C(c2ccc3ncccc3c2)N2CCN(C3CCCCC3)CC2)cc1 (centres undefined),–,89.1 µM (active)
O=C(N1CCOCC1)N1CCN(S(=O)(=O)c2ccc(Cl)cc2)CC1,2.27%,–
CCn1ncc(C(=O)Nc2cc(C)on2)c1C,-7.12%,–
O=C(Nc1cccn(Cc2c(Cl)cccc2Cl)c1=O)c1c(Cl)cccc1Cl,36.9% [at 288 µM],–
COc1ccccc1C(=O)Nc1ccnn1C1CCN(CC2CC=CCC2)CC1 (centres undefined),–,126 µM (active)
Cc1cnc(NC(=O)C2C(=O)c3ccccc3S(=O)(=O)N2C)s1 (centres undefined),8.84% [at 288 µM],–
O=C1Cc2ccccc2Sc2c(OCCN3CCCCC3)cccc21,–,126 µM (active)
Cc1nc(C)c(-c2ccc(SCc3ccccc3F)nn2)s1,20.8%,–
CC(=O)NC1C(=O)N(CCN2CCOCC2)c2ccc(C)cc21 (centres undefined),–,71 µM (active)
